Values without a mark were called inactive. Records with an inconclusive call do not appear. Entries that show only a call come without a potency. Calls of active or inactive are those of the source. Unless noted, the call rests on the fitted dose curve.

System in the first assay: not listed separately
The experiment in a line: qHTS assay to identify small molecule agonists of the sonic hedgehog signaling (Shh) pathway (AID 1259368). Further: nearly all actives have a fitted effect of over 15% in size. The following applies: NIH/3T3 Gli1-Luc reporter, luciferase, 24 h, active compounds read high; series mostly up to 92.4 µM. An outline of the steps: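 Quantitative high-throughput format using a Gli1-driven firefly luciferase reporter line derived from NIH/3T3 cells. After a 24 hr compound treatment at 37 C and 5% CO2, luminescence reported Gli1 response element activity.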
In general terms: Quantitative high-throughput screening tests each substance at several concentrations.
Consider `CC(C)CNCC(C)C`, for which the result was inactive.
Turning to `CCCCCCCCCCCCCCCCC`, the outcome was inactive.
Same read-out and setting: in the case of `Oc1ccc(C2CNCCc3c2cc(O)c(O)c3Cl)cc1` (stereo not drawn) it was “inactive”; in that of `Brc1c(NC2=NCCN2)ccc2nccnc12`, “inactive”.
Same read-out and setting: in the case of `COC(=O)NN` it was “inactive”.
Same read-out and setting: in the case of `CCN1CCC[C@H]1CNC(=O)c1c(O)c(Cl)cc(Cl)c1OC` it was “inactive”; in that of `CC/C=C\CCOC(C)=O`, “inactive”.
In the case of `O=C1CCCCCCCCCCCN1`, the compound was classed as inactive.
The same measure, in the same setting: in the case of `CCSC(=O)N(CC(C)C)CC(C)C` it was “inactive”; in that of `O=c1cc(-c2ccccc2)oc2ccccc12`, “inactive”.
Still for that read-out and setting: the entry for `OCCCC1CCCCC1` is “inactive”; for `CCn1ccnc1CC1COc2ccccc2O1` (stereo not drawn) it is “inactive”; for `O=C(O)CCCl` it is “inactive”.
`CCC(C)S` (stereo not drawn): the activity change is -0.25% [at 3.27 µM].
Take `Cc1ccc(Cl)cc1Cl`: the compound was called inactive.
The same measure, in the same setting: the entry for `CC(C)NCC(O)c1ccc(NS(C)(=O)=O)cc1` (stereo not drawn) is “inactive”; for `CCS(=O)(=O)c1ccc(OC)c(C(=O)OC)c1` it is “inactive”.
The same measure, in the same setting: in the case of `C/C=C(\C)C#N` it was “inactive”; in that of `Nc1ccccc1S(=O)(=O)O`, “inactive”.
On the same count and under the same terms, in the case of `CCOC(=O)Nc1ccc(NCc2ccc(F)cc2)nc1N` it was “inactive”; in that of `CC[N+](C)(C)c1cccc(O)c1`, “inactive”.
As for `O=C(O)CCCc1ccccc1`, the compound was called inactive.
For the compound `Nc1ccc(S(=O)(=O)Nc2ccnn2-c2ccccc2)cc1`, the activity change is -1.14% [at 18.9 µM].
Turning to `CC(C)=CCCC(C)CC(=O)O` (stereo not drawn), the call was inactive.
For the compound `O=C1NC(=O)[C@@]2(CCOc3ccc(F)cc32)N1`, the compound was classed as inactive.
On the same count and under the same terms, in the case of `C=C(C)CS(=O)(=O)O` it was “inactive”.
In the case of `CC1=CC(C)C(C=O)CC1` (stereo not drawn), the compound was called inactive.
On to `CCOC(=O)CCC(C)=O`, for which the call was inactive.
Still for that read-out and setting: the entry for `c1ccc(CC2=NCCN2)cc1` is “inactive”; for `COc1c(N2C[C@@H]3CCCN[C@@H]3C2)c(F)cc2c(=O)c(C(=O)O)cn(C3CC3)c12` it is “inactive”; for `NC(CSCC(=O)O)C(=O)O` (stereo not drawn) it is “inactive”.
Same read-out and setting: the entry for `CCCCCCCCS(=O)(=O)Cl` is “inactive”; for `COC(=O)c1cc(C(=O)OC)cc(S(=O)(=O)O)c1` it is “inactive”; for `COCCCOCCCOC` it is “inactive”.
For `CN1CC(=O)NC1=N`, the compound was classed as inactive.

System in the next assay: not listed separately
In words: qHTS assay to identify small molecule antagonists of the sonic hedgehog signaling (Shh) pathway (AID 1259369). Further: nearly all actives have a fitted effect of over 45% in size. Further: potency means the concentration at half of the fitted maximal effect. The following applies: NIH/3T3 Gli1-Luc reporter, Shh antagonist, luminescence 24 h; series mostly up to 42.5 µM. An outline of the steps: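 Stable Gli1-Luc reporter NIH/3T3 clone; quantitative HTS in stimulated mode with conditioned medium. Luminescence measured after 24hr compound treatment at 37 C.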
Take `CC(C)CNCC(C)C`: the Potency result was “inactive”.
Regarding `CCCCCCCCCCCCCCCCC`, the Potency result is “inactive”.
On the same count and under the same terms, in the case of `Oc1ccc(C2CNCCc3c2cc(O)c(O)c3Cl)cc1` (stereo not drawn) it was “inactive”.
Still for that read-out and setting: the entry for `Brc1c(NC2=NCCN2)ccc2nccnc12` is “inactive”; for `COC(=O)NN` it is “inactive”; for `CCN1CCC[C@H]1CNC(=O)c1c(O)c(Cl)cc(Cl)c1OC` it is “inactive”.
Same read-out and setting: the entry for `CC/C=C\CCOC(C)=O` is “inactive”.
`O=C1CCCCCCCCCCCN1`: the Potency entry was “inactive”.
The same measure, in the same setting: the entry for `CCSC(=O)N(CC(C)C)CC(C)C` is “inactive”; for `O=c1cc(-c2ccccc2)oc2ccccc12` it is 15.3 µM (active); for `OCCCC1CCCCC1` it is “inactive”.
Same read-out and setting: the entry for `CCn1ccnc1CC1COc2ccccc2O1` (stereo not drawn) is “inactive”.
Same read-out and setting: the entry for `O=C(O)CCCl` is “inactive”.
As to `CCC(C)S` (stereo not drawn), the activity change, negative = inhibition is 17.6% [at 3.27 µM].
`Cc1ccc(Cl)cc1Cl`: the Potency result was “inactive”.
Still for that read-out and setting: the entry for `CC(C)NCC(O)c1ccc(NS(C)(=O)=O)cc1` (stereo not drawn) is “inactive”; for `CCS(=O)(=O)c1ccc(OC)c(C(=O)OC)c1` it is “inactive”.
The same measure, in the same setting: the entry for `C/C=C(\C)C#N` is “inactive”.
Same read-out and setting: the entry for `Nc1ccccc1S(=O)(=O)O` is “inactive”; for `CCOC(=O)Nc1ccc(NCc2ccc(F)cc2)nc1N` it is “inactive”.
Take `CC[N+](C)(C)c1cccc(O)c1`: the Potency entry was “inactive”.
`O=C(O)CCCc1ccccc1`: the Potency entry is “inactive”.
Same read-out and setting: in the case of `Nc1ccc(S(=O)(=O)Nc2ccnn2-c2ccccc2)cc1` it was “inactive”.
Still for that read-out and setting: in the case of `CC(C)=CCCC(C)CC(=O)O` (stereo not drawn) it was “inactive”; in that of `O=C1NC(=O)[C@@]2(CCOc3ccc(F)cc32)N1`, “inactive”; in that of `C=C(C)CS(=O)(=O)O`, “inactive”.
On the same count and under the same terms, in the case of `CC1=CC(C)C(C=O)CC1` (stereo not drawn) it was “inactive”.
In the case of `CCOC(=O)CCC(C)=O`, the Potency result was “inactive”.
Still for that read-out and setting: the entry for `c1ccc(CC2=NCCN2)cc1` is “inactive”; for `COc1c(N2C[C@@H]3CCCN[C@@H]3C2)c(F)cc2c(=O)c(C(=O)O)cn(C3CC3)c12` it is “inactive”.
Consider `NC(CSCC(=O)O)C(=O)O` (stereo not drawn), for which the Potency entry was “inactive”.
Same read-out and setting: the entry for `CCCCCCCCS(=O)(=O)Cl` is “inactive”.
For the compound `COC(=O)c1cc(C(=O)OC)cc(S(=O)(=O)O)c1`, the Potency entry is “inactive”.
In the case of `COCCCOCCCOC`, the Potency entry was “inactive”.
Same read-out and setting: the entry for `CN1CC(=O)NC1=N` is “inactive”.

A further assay deals with Estrogen receptor beta (Homo sapiens) (UniProt Q92731). In words: qHTS assay to identify small molecule agonists of the estrogen receptor beta (ER-beta) signaling pathway (AID 1259377; active means well fitted activation curve with a large enough effect in the signal ratio in the repeat runs, not every such curve was filed as active; the % refers to the signal ratio). To be noted: ER-beta-UAS-bla HEK293T, beta-lactamase FRET ratio, 16 h; series mostly up to 42.5 µM. The method in brief: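 qHTS in ER-beta-UAS-bla HEK293T cells: 6 hr settling, then 16 hr compound at 37C, then LiveBLAzer substrate 2 h at RT before fluorescence reading.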
Chain of Estrogen receptor beta (Homo sapiens) (Q92731 whole entry, looked up): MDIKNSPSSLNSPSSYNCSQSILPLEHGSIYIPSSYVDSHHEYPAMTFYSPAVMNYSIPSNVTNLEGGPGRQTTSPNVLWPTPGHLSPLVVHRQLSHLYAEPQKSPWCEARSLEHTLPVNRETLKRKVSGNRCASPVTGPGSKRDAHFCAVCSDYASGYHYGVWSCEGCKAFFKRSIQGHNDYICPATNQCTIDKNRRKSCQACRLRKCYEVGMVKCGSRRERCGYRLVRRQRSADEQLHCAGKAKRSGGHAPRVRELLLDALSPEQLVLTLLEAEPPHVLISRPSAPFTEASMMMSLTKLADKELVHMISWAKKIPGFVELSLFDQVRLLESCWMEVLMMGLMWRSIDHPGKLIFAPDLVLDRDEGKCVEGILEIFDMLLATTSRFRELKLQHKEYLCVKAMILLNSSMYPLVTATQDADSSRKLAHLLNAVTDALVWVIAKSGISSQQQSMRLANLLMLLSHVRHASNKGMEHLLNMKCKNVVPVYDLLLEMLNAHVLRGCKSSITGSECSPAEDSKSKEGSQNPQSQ
Consider `CC(C)CNCC(C)C`, for which the outcome was inactive.
Same read-out and setting: the entry for `CCCCCCCCCCCCCCCCC` is “inactive”.
As for `Oc1ccc(C2CNCCc3c2cc(O)c(O)c3Cl)cc1` (stereo not drawn), the outcome was inactive.
In the case of `COC(=O)NN`, the outcome was inactive.
Consider `CCN1CCC[C@H]1CNC(=O)c1c(O)c(Cl)cc(Cl)c1OC`, for which the outcome was inactive.
Take `CC/C=C\CCOC(C)=O`: the result was inactive.
Same read-out and setting: the entry for `O=C1CCCCCCCCCCCN1` is “inactive”.
Still for that read-out and setting: the entry for `CCSC(=O)N(CC(C)C)CC(C)C` is “inactive”.
As for `OCCCC1CCCCC1`, the outcome was inactive.
`O=C(O)CCCl`: the outcome was inactive.
On to `CCC(C)S` (stereo not drawn), for which the activation was 0.578% [at 3.32 µM].
For the compound `Cc1ccc(Cl)cc1Cl`, the outcome was inactive.
Regarding `CC(C)NCC(O)c1ccc(NS(C)(=O)=O)cc1` (stereo not drawn), the outcome was inactive.
Turning to `CCS(=O)(=O)c1ccc(OC)c(C(=O)OC)c1`, the outcome was inactive.
Same read-out and setting: in the case of `Nc1ccccc1S(=O)(=O)O` it was “inactive”.
Consider `CCOC(=O)Nc1ccc(NCc2ccc(F)cc2)nc1N`, for which the result was inactive.
Same read-out and setting: in the case of `CC[N+](C)(C)c1cccc(O)c1` it was “inactive”.
In the case of `O=C(O)CCCc1ccccc1`, the outcome was inactive.
Same read-out and setting: in the case of `CC(C)=CCCC(C)CC(=O)O` (stereo not drawn) it was “inactive”; in that of `O=C1NC(=O)[C@@]2(CCOc3ccc(F)cc32)N1`, “inactive”; in that of `CC1=CC(C)C(C=O)CC1` (stereo not drawn), “inactive”.
Same read-out and setting: the entry for `c1ccc(CC2=NCCN2)cc1` is “inactive”.
On the same count and under the same terms, in the case of `COc1c(N2C[C@@H]3CCCN[C@@H]3C2)c(F)cc2c(=O)c(C(=O)O)cn(C3CC3)c12` it was “inactive”.
For the compound `NC(CSCC(=O)O)C(=O)O` (stereo not drawn), the outcome was inactive.
On the same count and under the same terms, in the case of `CCCCCCCCS(=O)(=O)Cl` it was “inactive”; in that of `COC(=O)c1cc(C(=O)OC)cc(S(=O)(=O)O)c1`, “inactive”.
On the same count and under the same terms, the entry for `COCCCOCCCOC` is “inactive”; for `CN1CC(=O)NC1=N` it is “inactive”.

(Values after PubChem BioAssay (Tox21).)
